Source: PubChem
Six1-Eya2 inh: qHTS Assay for Inhibitors of the Six1/Eya2 Interaction; Homeobox protein SIX1 (Homo sapiens) + Protein phosphatase EYA2 (Homo sapiens), …; AlphaScreen GST-Six1/His-Eya2 binding, biochemical; hits give low values; activity change, % (test concentration not listed); 360,000 tested, 0.56% active; AID 651725, 2012; in the data active = activity change below about -65%; inconclusive = mostly about -30% to -63%; also: % is scaled to controls: 0 for no effect and ±100 for the full control effect
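Compounds are tested against tagged Six1 and Eya2 proteins bridged by glutathione donor and nickel acceptor beads; after a one-hour incubation at 37 °C without light, AlphaScreen emission is recorded.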
BAZ2B block: qHTS Assay for Inhibitors of BAZ2B; 360,000 tested, 4.4% active; AID 504333, 2011; Bromodomain adjacent to zinc finger domain protein 2B (Homo sapiens), Q9UIF8; Potency, µM (top dose mostly 114 µM), for inactives: at the highest dose activity change, negative = inhibition, actives largely listed as inhibitors; AlphaScreen BAZ2B-H3K14Ac peptide displacement; also: potency is read from the fitted curve at half-maximal effect; % is scaled to controls: 0 for no effect and ±100 for the full control effect; nearly all actives have a fitted effect of over 60% in size
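Compounds, titrated to a top concentration of 110 uM, were incubated 30 min at room temperature with preformed BAZ2B/acetyl-K14 H3 peptide complex (50 nM each). Proximity signal was measured by AlphaScreen after 20 min with beads.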
G9a inh: qHTS Assay for Inhibitors of Histone Lysine Methyltransferase G9a; Histone-lysine N-methyltransferase EHMT2 (Homo sapiens), Q96KQ7; G9a H3K9 monomethylation, AlphaScreen, 2 h; Potency, µM (top dose mostly 102 µM), inactives show at the top dose activity, negative = inhibition, most hits filed as inhibitors; 350,000 tested, 8.8% active; AID 504332, 2011; also: potency is read from the fitted curve at half-maximal effect; % is scaled to controls: 0 for no effect and ±100 for the full control effect; nearly all actives have a fitted effect of over 75% in size
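Compounds were preincubated with 20 nM G9a for 15 min, after which biotinylated H3K9 peptide (500 nM) and SAM (20 uM) started a 2 h room-temperature reaction. Monomethylated product was quantified by antibody-based AlphaScreen chemiluminescence.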
CtBP-E1A inh: qHTS Assay for Inhibitors of the CtBP/E1A Interaction; CtBP / adenovirus E1A interaction (AlphaScreen); AlphaScreen GST-E1A/His-CtBP binding, 1536-well; hits give low values; activity change, % (concentration not given with the values); 340,000 tested, 0.49% active; in the data active = activity change below about -65%; inconclusive = mostly about -30% to -63%; also: % is scaled to controls: 0 for no effect and ±100 for the full control effect
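AlphaScreen with 125 nM GST-E1A and 125 nM His-CtBP (5X stocks) in Tris pH 8.0, 300 mM NaCl, BSA, Tween 20, TCEP. Compounds preincubated 2 h at 37 deg C, then glutathione donor/nickel acceptor beads added for 1 h at 37 deg C in dark.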
HP1b chromo inh: HTS for Inhibitors of HP1-beta Chromodomain Interactions with Methylated Histone Tails; Potency, µM (doses to about 114 µM), inactives show at the highest dose activity change, negative = inhibition, most hits filed as inhibitors; 390,000 tested, 0.56% active; Chromobox protein homolog 1 (Homo sapiens), P83916; AlphaScreen HP1-beta / biotin-H3K9me3 peptide binding; also: potency is read from the fitted curve at half-maximal effect; nearly all actives have a fitted effect of over 70% in size
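HP1-beta protein (50 nM final) preincubated 30 min at room temperature with biotinylated H3(1-18)K9me3 peptide (50 nM) in PBS pH 7.4, 0.01% Tween-20, then compound added for 30 min. AlphaScreen streptavidin donor/nickel chelate acceptor beads (10 ug/mL final), 30 min dark, luminescence read.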
JMJD2A Tudor inh: qHTS Assay for Inhibitors of JMJD2A-Tudor Domain. Lysine-specific demethylase 4A (Homo sapiens), O75164. AlphaScreen JMJD2A-Tudor / H3K4me3 peptide binding. Potency, µM (titrated, usually from 114 µM), for the others: at the highest dose activity change, negative = inhibition, actives largely listed as inhibitors. 390,000 tested, 4.4% active; also: potency is read from the fitted curve at half-maximal effect; % is scaled to controls: 0 for no effect and ±100 for the full control effect; nearly all actives have a fitted effect of over 50% in size
Active calls of the source: *; ? = inconclusive; · = no result given; ! = not active in a repeat; [ ] = remark or other dose. An excerpt weighted towards active compounds, which were near 10% of everything screened. Unless noted, calls follow the shape of the dose curve; as a rule, active = well fitted inhibition curve with a large enough effect; inconclusive = small, poorly fitted or top-dose-only effect; inactive = no such curve, though single readings can be large or run the other way.

SMILES	Six1-Eya2 inh	BAZ2B block	G9a inh	CtBP-E1A inh	HP1b chromo inh	JMJD2A Tudor inh
CCOc1ccc2cc(C#N)c(SCC(=O)N3CCOCC3)nc2c1	-2	10%	50µM*	-8	19%	-18%
Cc1ccc[n+](-c2[nH]c(=O)sc2/C=N/N=C(\[O-])CCn2c3ccccc3c3ccccc32)c1	1	-23%	0%	-1	-10%	-17%
Cc1ccc(Nc2nc(-c3sc(NC(=O)c4ccc([N+](=O)[O-])cc4)nc3C)cs2)cc1	·	45µM*	·	·	·	·
Oc1ccc(-c2n[nH]c(=S)n2-c2ccc3c(c2)OCCO3)c(O)c1	-4	-29%	1.8µM*	2	7%	10µM*
CCN(CC)S(=O)(=O)c1ccc(NC2c3ccccc3C(=O)N2c2ccc(C)cn2)cc1 (configuration not stated)	2	5%	40µM*	5	28%	-13%
O=C(NC(=S)Nc1ccc(CN2CCOCC2)cc1)c1ccc(-c2ccc(Br)cc2)o1	-5	-5%	·	5	18%	-22%
O=C1N/C(=C/c2ccco2)C(=O)N1Cc1ccccc1F	-23	?	32µM*	-3	?	?
Cc1oc2c(c1C(=O)c1ccc(Cl)cc1)C(=O)C(=O)c1ccccc1-2	-1	?	?	-1	3%	?
CCCCCCCCCCCCCCCCCCCCCC(=O)Nc1ccn([C@@H]2O[C@H](CO)[C@@H](O)[C@@H]2O)c(=O)n1	·	·	0%[12.7 µM]	·	·	·
COc1cccc(CN2CCN(C(=O)[C@H]3O[C@@H](n4cnc5c(N)ncnc54)[C@H](O)[C@@H]3O)CC2=O)c1	-19	·	·	-30	·	·
COC(=O)c1sccc1N/C=C(\C#N)S(=O)(=O)C(C)(C)C	6	-5%	-2%	11	-1%	79µM*
c1ccc2c(NCCc3c[nH]c4ccccc34)c3ccccc3nc2c1	-27	35µM*	-11%[2.33 µM]	·	-7%	50µM*
CC(=O)c1ccc(NC(=O)C2CCN(S(=O)(=O)c3ccc4[nH]c5c(c4c3)CCCCC5)CC2)cc1	·	-14%	-47%[59 µM]	·	17%	-14%
Cc1ccc(NS(=O)(=O)c2cc(NC(=O)c3ccc4c(c3)NC(=O)CS4)ccc2Cl)c(C)c1	-13	-38%	2.8µM*	-17	?	-35%
CN(C)CCCN(C(=O)c1ccc(S(=O)(=O)N2CCCCCC2)cc1)c1nc2c(F)cc(F)cc2s1	-16	?	45µM*	6	-12%	?
CCOC(=O)[C@@H](NC(=O)/C=C/[C@H]1O[C@@H](n2ccc(=O)[nH]c2=O)[C@H](O)[C@@H]1O)C(C)C	1	·	·	9	·	·
CCOC(=O)c1c(-c2ccc(C)cc2)csc1NC(=O)c1cc(-c2ccc(Cl)cc2)on1	·	-3%	6%[59 µM]	·	24%	-10%
O=c1c2nccnc2[nH]c(=S)n1Cc1ccccc1Cl	5	?	-48%	·	50%	-12%
CCC1CCCCN1C(=O)CSc1nc(N)c(NC(=O)c2ccc(OC)c(OC)c2)c(=O)[nH]1 (configuration not stated)	-3	11%	50µM*	2	31%	-14%
O=c1c(-c2ccc(Cl)cc2)[n+]([O-])c2ccccc2n1O	8	?	11µM*	-7	-8%	25µM*
N#C/C(=C(/O)CCl)c1nnc2n1CCCCC2	-3	79µM*	-40%	1	0%	20µM*
COc1cc(C2C(C(=O)c3ccc(C)o3)=C(O)C(=O)N2c2cc(C)on2)ccc1OCc1ccccc1 (configuration not stated)	4	-1%	45µM*	·	23%	4%
Cc1onc(-c2c(F)cccc2Cl)c1C(=O)NC(=S)Nc1c(C)n(C)n(-c2ccccc2)c1=O	-5	?	32µM*	0	23%	-14%
O=C(NNC(=O)C1C2C=CC(C2)C1C(=O)O)c1ccccc1 (configuration not stated)	4	0%	15%[59 µM]	6	7%	-8%
O=C(CSc1nc2scc(-c3ccccc3)c2c(=O)[nH]1)Nc1ccccc1	17	0%	·	0	32%	-25%
SMILES	Six1-Eya2 inh	BAZ2B block	G9a inh	CtBP-E1A inh	HP1b chromo inh	JMJD2A Tudor inh
N[C@H](Cc1ccc(O)cc1)C(=O)O	·	·	30%[59 µM]	·	·	·
CC(C)n1cnc2cc(NC(=O)c3ccco3)ccc21	8	6%	-35%	4	-3%	-15%
COc1cc(/C=N/S(=O)(=O)CCc2ccccc2)cc(OC)c1O	9	-23%	50µM*	-22	13%	-9%
CCOC(=O)c1c(NC(C)=O)c2c3c(sc2n1Cc1nc(-c2ccc(Cl)cc2)oc1C)CCCC3	·	0%	-2%[59 µM]	·	26%	-7%
CCOC(=O)Cn1c2c(c(=N)c3c1CCC3)CCCC2	1	4%	23%	13	28%	7%
CC(C)(C)OC(=O)N(CCc1ccccc1)Cc1ccccc1OCc1ccc(NC(=O)C2CCC2)cc1	1	·	·	0	20%	-20%
c1coc(-c2nn3c(Cn4nnc5ccccc54)nnc3s2)c1	0	0%	?	-2	-25%	-31%
Cc1ccc(C(=O)COC(=O)c2cn3ccccc3n2)cc1	4	-4%	-3%	3	35%	-15%
CC(C)c1ccc(C2NC(=O)NC3=C2CCc2ccccc23)cc1 (configuration not stated)	-8	-7%	32µM*	-6	21%	-16%
COc1ccccc1CC(=O)NNC(=O)c1cccs1	20	-3%	3%	1	47%	-13%
Nc1nc(N)nc(-c2ccccn2)n1	-81*	20µM*	-44%[59 µM]	-73*	22%	50µM*
CC(=O)c1coc2c1cc(O)c1ccccc12	-1	8%	-21%	-3	9%	-12%
CC(NCc1ccc(N(C)C)cc1)C1CC2CCC1C2 (configuration not stated)	-21	?	50µM*	-13	-21%	89µM*
CCNC(=S)Nc1cc(C)ccn1	16	-2%	1µM*	-1	28%	-17%
O=c1[nH]c(/C=C\c2cccnc2)c([N+](=O)[O-])c(=O)[nH]1	-9	-1%	-26%	-13	-22%	-72%
